Screens as filed in PubChem BioAssay.
Hits are enriched below; roughly 19% of the tested compounds scored in any of these assays.
TDP1 cell noCPT = qHTS for Inhibitors of human tyrosyl-DNA phosphodiesterase 1 (TDP1): qHTS in cells in absence of CPT. DT40 Tdp1-/- hTDP1 cells, no CPT, ATP luminescence, 48 h. Potency, µM (titrated, usually from 46.2 µM), hits mostly inhibitors. 420,000 tested, 15% active. AID 686978, 2013; further: nearly all actives have a fitted effect of over 55% in size
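Chicken DT40 Tdp1-/- cells stably complemented with human TDP1 were seeded at 400 cells/well with DMSO in place of 20 nM camptothecin. After compound pinning, cells grew at least 48 hr at 37 °C; viability read by CellTiter-Glo luminescence.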
TGFb SMAD3 inh = TGF-b pathway inhibition. HepG2 CAGA-GFP TGF-b/SMAD3 reporter, GFP fluorescence, 18 h; TGF-beta stimulated, 500 pg/mL final. Potency, µM (series often up to 46.1 µM), most hits filed as inhibitors. 410,000 tested, 1.2% active. AID 588855; further: nearly all actives have a fitted effect of over 65% in size
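Read-out: total well GFP (ex488/em500-530) summed from mean per-cell fluorescence. Cells: HEPG2 CAGA-GFP, 1% FBS DMEM, 18 h at 37 degrees C with 500 pg/mL final TGF-beta. Unstimulated wells served as the full-inhibition control; stimulated DMSO wells = 0%.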
ASM inhibitor = blocks human secretory acid sphingomyelinase; P17405; placental ASM, HMU-PC fluorogenic substrate, 60 min; Potency, µM (titrated, usually from 57.5 µM), most hits filed as inhibitors; 340,000 tested, 0.006% active; AID 504937
Target sequence (P17405 47-631 limits assumed): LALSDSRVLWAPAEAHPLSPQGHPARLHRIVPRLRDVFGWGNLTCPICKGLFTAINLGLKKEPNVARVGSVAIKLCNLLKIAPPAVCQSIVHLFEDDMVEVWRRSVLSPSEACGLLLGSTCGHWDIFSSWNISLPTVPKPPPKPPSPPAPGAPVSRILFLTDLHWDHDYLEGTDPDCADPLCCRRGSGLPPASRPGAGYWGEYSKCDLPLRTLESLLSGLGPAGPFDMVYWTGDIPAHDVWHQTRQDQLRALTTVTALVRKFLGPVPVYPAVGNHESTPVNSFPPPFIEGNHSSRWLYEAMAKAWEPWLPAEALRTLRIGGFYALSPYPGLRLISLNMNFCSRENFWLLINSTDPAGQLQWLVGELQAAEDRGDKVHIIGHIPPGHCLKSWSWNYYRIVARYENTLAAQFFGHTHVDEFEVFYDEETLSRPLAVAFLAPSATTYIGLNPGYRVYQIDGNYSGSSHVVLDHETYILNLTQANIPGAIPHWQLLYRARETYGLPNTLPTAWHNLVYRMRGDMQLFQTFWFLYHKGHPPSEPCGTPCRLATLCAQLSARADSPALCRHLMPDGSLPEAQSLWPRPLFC
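qHTS format. ASM enzyme prepared from human placenta hydrolyses the fluorogenic substrate HMU-PC0 (9 uM final) over 60 min at 37 °C after a 10 min compound preincubation.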
HepG2 tox = HepG2 cytotoxicity, counter-screen for TGF-b inhibitors | HepG2 CAGA-GFP viability, ATP luminescence, 18 h | Potency, µM (series often up to 46.1 µM), actives largely listed as cytotoxic | 410,000 tested, 0.76% active | AID 588856
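HepG2 CAGA-GFP cells (1000/well, DMEM with 1% FBS) received compound, then TGF-beta at 500 pg/mL final, and were incubated 18 hours at 37 degrees C. Viability was read by CellTiter-Glo luminescence. Media-only wells were set as complete cell-killing and DMSO as no toxicity.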
DT40 TDP1 CPT = growth inhibition of DT40 Tdp1-/-;hTDP1 cells with camptothecin (screen for TDP1 inhibitors). chicken DT40 Tdp1-/-;hTDP1 cells + 20 nM CPT, ATP luminescence, 48 h. Potency, µM (highest dose often 46.2 µM), hits mostly inhibitors. 420,000 tested, 12% active; further: nearly all actives have a fitted effect of over 55% in size
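Cell growth measured by CellTiter-Glo luminescence after a minimum 48 h, 37 C compound exposure with 20 nM CPT in Tdp1-knockout DT40 cells stably expressing hTDP1, seeded 400/well; qHTS titration format.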
IL-1B inflam inh = inhibitors of inflammasome signaling (IL-1 beta secretion); AID 743279; 360,000 tested, 4.7% active; THP-1 LPS/ATP IL-1B secretion, AlphaLISA, 16 h; hits give low values; activity change, % at 57.5 µM; in the data active means activity change below about -50%; inconclusive means mostly about -30% to -49%
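Secreted IL-1B measured by AlphaLISA bead assay after 16 h compound exposure of THP-1 cells; compounds (final up to 57.5 uM) added 1 h before LPS (250 ng/mL) and ATP (1.25 mM) stimulation; lower signal means less secretion.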
Hits are given with their value; 0 = inactive; ? = inconclusive; - = no result given; ! = not confirmed by another sample; [ ] = dose if it differs, or a comment. Unless noted, the call rests on the fitted dose curve; in most records, active means well fitted curve in the direction sought with a large enough effect; inconclusive means small, poorly fitted or top-dose-only effect, or another doubt; inactive means no such curve, though single readings can be large; an effect the other way counts as inactive or inconclusive.

SMILES | TDP1 cell noCPT | TGFb SMAD3 inh | ASM inhibitor | HepG2 tox | DT40 TDP1 CPT | IL-1B inflam inh
Cc1cc(C)c(CN2C(=O)c3ccccc3S(=O)(=O)c3ccc(C(=O)OCC4CCCO4)cc32)c(C)c1 (stereo not drawn) | ? | 0 | - | 0 | ? | -
Cc1c(CCNC(=O)c2ccc(Br)o2)sc2nc(-c3ccc(F)cc3)nn12 | 4.61µM | ? | - | 0 | 11.6µM | -
CCc1ccc(C(=O)CC2(O)C(=O)N(Cc3ccc(C)cc3)c3ccccc32)cc1 (stereo not drawn) | 2.59µM | 0 | - | 0 | 4.61µM | -
O=C(Nc1ccc(N2CCOCC2)cc1)c1nc2ccccc2s1 | 0 | 0 | 0 | 0 | 0 | 0
COc1ccccc1C(=O)N1CCCC1(C#N)c1ccccc1 (stereo not drawn) | 0 | 0 | 0 | 0 | 0 | 0
Cc1ccc(Cc2cnc(N3C(=N)SC(c4ccccc4)C3=O)s2)cc1 (stereo not drawn) | 16.4µM | ? | 0 | 0 | 16.4µM | 0
CC(C)Cc1ccc(CN2C(C)C(=O)N(Cc3cn(Cc4ccco4)nn3)CCS2(=O)=O)cc1 (stereo not drawn) | ? | ? | - | 0 | ? | ?
O=C1CCN(Cc2ccc(Br)cc2)CCN1[C@H](CO)c1ccccc1 | 14µM! | 0 | 0 | 0 | ? | 0
COc1ccc(N(CC(=O)NCCOc2ccccc2)S(=O)(=O)c2ccc(C)cc2)cc1 | 21µM | 0 | 0 | 0 | ? | 0
O=C(CSc1ccccc1)NCCCN1CCOCC1 | 0 | 0 | 0 | 0 | 0 | 0
COc1cc(C(=O)NCc2ccccc2Cl)ccc1OCC(=O)N1CCOCC1 | 0 | 0 | - | 0 | 0 | 0
CCC1C(=O)Nc2ccccc2N1C(=O)COc1ccccc1 (stereo not drawn) | 0 | 0 | 0 | 0 | 0 | 0
CCC1CN(C(=O)N2CCC(C(=O)N3CCN(c4ccccc4F)CC3)CC2)c2ccccc2O1 (stereo not drawn) | 16µM | ? | - | 0 | 16µM | -
NC(=O)C(OC(=O)CNC(=O)C1CCCCC1)c1ccccc1 (stereo not drawn) | 0 | 0 | - | 0 | 0 | -
O=C(CSc1c2c(nc3cc(Cl)ccc13)CCCC2)NCCCN1CCOCC1 | ? | ? | 0 | 0 | ? | -100.9
COc1ccc(NC(=O)c2ccco2)cc1NC(=O)COc1cc(C)ccc1C(C)C | 7.3µM | 0 | - | 0 | 8.2µM | -
COc1ccc(/C=C/C(=O)OCC(=O)c2ccc3c(c2)NC(=O)CO3)c(OC)c1 | 0 | 0 | 0 | 0 | 0 | -52
CC(C)(C)OC(=O)C[C@H]1C/C=C\C[C@@H](CC(=O)N(CCO)Cc2ccccc2)C(=O)N[C@H](C(C)(C)C)COC1=O | 15µM | 0 | 0 | 0 | ? | 0
COc1cccc(CN2CCC(n3cc(C(=O)NC4CCCC4)nn3)CC2)c1O | 0 | - | - | - | 0[9.04 µM] | -
Cc1ccc(S(=O)(=O)N2CCC(=O)N([C@H](COCc3cccc(C(F)(F)F)c3)C(C)C)CC2)cc1 | 16µM | - | - | - | ? | 0
CC1(C)OC2OC(C(=O)N/N=C/c3cc(Br)ccc3O)C3OC(C)(C)OC3C2O1 (stereo not drawn) | 14.6µM | 0 | 0 | 0 | 14.6µM | 0
O=C(c1cc2c(cc1Br)OCCCO2)N1CCCCC1 | 0 | 0 | 0 | 0 | 0 | 0
Cc1cnc(-n2ncc(C(=O)NCc3ccncc3)c2-c2cccs2)nc1-c1ccc(F)cc1 | 0 | - | - | - | 0 | -
S=C(NCCc1ccccc1)NCCc1ccccc1 | ? | ? | 0 | 0 | ? | 0
Cc1nc(Nc2ccc(F)cc2)[nH]c(=O)c1CCC(C)C | ? | ? | 0 | 0 | ? | 0
COc1ccc(Nc2c(-c3ccc(C)o3)nc3ccc(Cl)cn23)cc1 | 18µM | 0 | - | 0 | 7.3µM | -
COc1cc(NC(=O)CC(C)S(=O)(=O)c2cc3c(cc2C)NC(=O)CO3)cc(OC)c1OC (stereo not drawn) | 0 | 0 | 0 | 0 | 0 | 0
Cc1cccc(/C=N/Nc2ccc3ccccc3n2)c1 | 29µM | ? | 0 | 0 | 0 | -75
O=C1CC(c2ccc(F)cc2)CC2=C1C(c1ccc([N+](=O)[O-])o1)Nc1ccccc1N2 (stereo not drawn) | 16.4µM | 0 | 0 | 0 | ? | -74.0
